Data taken from PubChem BioAssay (NCATS).
Results filed as inconclusive are left out. Unmarked numbers belong to inactive results. Calls of active or inactive are those of the source. Calls come from the whole dose curve; as a rule, active = well fitted curve in the direction sought with a large enough effect; inconclusive = small, poorly fitted or top-dose-only effect, or another doubt; inactive = no such curve, though single readings can be large; an effect the other way counts as inactive or inconclusive.

Legend:
[1] = P-glycoprotein substrates identified in KB-3-1 adenocarcinoma cell line, qHTS therapeutic library screen (AID 1346986); conditions: KB-3-1 parental cells viability, CellTiter-Glo, 72 h; series mostly up to 44.5 µM; note: nearly all actives have a fitted effect of over 60% in size;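 note: potency is for cytotoxicity meaning loss of cell viability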
Procedure, shortened: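 Using luminescence to quantify ATP, parental and P-gp-overexpressing KB cells were compared after 72 h compound titration. KB-8-5-11 was also run with the P-gp inhibitor tariquidar.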

[2] = P-glycoprotein substrates identified in KB-8-5-11 adenocarcinoma cell line, qHTS therapeutic library screen (AID 1346987); conditions: KB-8-5-11 (P-gp overexpressing) viability, CellTiter-Glo, 72 h; series mostly up to 44.5 µM; note: nearly all actives have a fitted effect of over 65% in size; for activity change, negative = cytotoxicity: % is set by controls: 0 for no effect and ±100 for the full control effect
Procedure, shortened: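 Human cervical adenocarcinoma KB-8-5-11 cells, selected in colchicine to over-express P-gp and assayed without it, were exposed for 72 h to titrated compounds. An ATP-based luminescent viability signal gave AC50.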
Potency is the fitted concentration of half-maximal effect.

## COc1cc2ncnc(Nc3cccc(I)c3)c2cc1OC
[1]
  Potency: 6.51 µM (active)
[2]
  Potency: 5.8 µM (active)

## O=C(Cc1c(F)cccc1F)Nc1cc(OCc2ccc(Cl)cc2)ccn1
[1]
  Potency: inactive
[2]
  Potency: inactive

## CCC(C)C1NC(=O)C(Cc2ccccc2)NC(=O)C(CCCCCC(=O)C(O)CO)NC(=O)C2CCCCN2C1=O (stereo unspecified)
[1]
  Potency: inactive
[2]
  Potency: inactive

## COc1cccc(OCCCN)c1-c1cc(Nc2cnc(C#N)cn2)n[nH]1
[1]
  Potency: 0.146 µM (active)
[2]
  Potency: 1.3 µM (active)

## N#Cc1cc(-c2ccnc(Nc3ccc(N4CCOCC4)cc3)n2)ccc1OC1CCOCC1
[1]
  Potency: 13 µM (active)
[2]
  Potency: 16.4 µM (active)

## CC1(C)CC[C@]2(C(=O)O)[C@H](O)C[C@]3(C)C(=CCC4[C@@]5(C)CC[C@H](O[C@@H]6O[C@H](CO[C@@H]7OC[C@H](O)[C@H](O)[C@H]7O[C@@H]7OC[C@H](O)[C@H](O)[C@H]7O)[C@@H](O)[C@H](O)[C@H]6O)C(C)(C)C5CC[C@]43C)[C@@H]2C1 (stereo partly specified)
[1]
  outcome: inactive [at 9.29 µM]
[2]
  outcome: inactive [at 9.29 µM]

## Cc1[nH]c2ccccc2c1CCNC(=O)c1cccs1
[1]
  Potency: inactive
[2]
  Potency: inactive

## C[C@@H]1O[C@@H](O[C@H]2CC[C@@]3(C)C(CC[C@]4(C)C3CC=C3[C@@H]5CC(C)(C)CC[C@]5(C(=O)O[C@@H]5O[C@H](CO)[C@@H](O)[C@H](O)[C@H]5O)CC[C@]34C)[C@]2(C)CO)[C@H](O)[C@H](O[C@@H]2O[C@H](CO)[C@@H](O)[C@H](O)[C@H]2O)[C@H]1O (stereo partly specified)
[1]
  outcome: inactive [at 9.29 µM]
[2]
  activity change, negative = cytotoxicity: 3.4% [at 9.29 µM]
